Screening data from PubChem.
HSF1 inhib: HSF1 inhibition; NIH3T3-HGL HSE-luciferase, MG132-induced, luminescence 8 h; hits give low values; activity change, negative = inhibition, % at 7.5 µM (by protocol); 300,000 compounds, 0.77% hits;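 active means more than half of replicate wells show activity change below -50%, luminescence cut by over half; inconclusive means some wells, but at most half, below -50%; inactive means no replicate well below -50%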;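 further: luciferase reports HSF-1 transcriptional activity via heat shock element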
AHR act: activates the human aryl hydrocarbon receptor | P35869 | AHR-responsive luciferase reporter cells, luminescence | activation, % at 5 µM | 320,000 compounds, 2.5% hits | AID 2796; in the data active means activation above about 47%
FXN GAA850 act: increases GAA850 frataxin promoter reporter activity; HEK293 lucGAA850 FXN promoter luciferase reporter, 24 h; percent of 10 µM SAHA response; activation, % at 6 µM; 360,000 compounds, 0.56% hits; AID 540364;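 active means activation above the average of all compounds screened plus 3 SD, cutoff fixed separately per campaign, cut at about 7.5% in these data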
HSF1 activator: increases HSF-1 driven luciferase reporter signal; NIH3T3-HGL HSF-1 luciferase reporter, MG132, 8 h; 100% = twice DMSO control signal; activation, % at 9 µM; 300,000 compounds, 1.7% hits; AID 504408;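 active means mean replicate activation of at least 50% with a set share of replicates each reaching 50%; inconclusive means only one of those two conditions met; inactive means mean below 50% and too few replicates reaching it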
GAA30 FXN cntr: counter-screen for GAA850 frataxin promoter activators: GAA30 promoter activation; HEK293 lucGAA30 FXN promoter luciferase, 24 h; DMSO = 0%, 5 µM ipriflavone = 100%; 1,900 compounds, 66% hits; activation, % at 6 µM; shares compounds with FXN GAA850 act; AID 588350;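 active means mean activation above the mean of solvent-only control wells plus 3 SD, cut at about 22% in these data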;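 further: counterscreen of GAA850 promoter hits where activity marks nonselective or luminescence artifacts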
FXN GAA850 conf: confirmation of GAA850 frataxin (FXN) promoter activators; shares compounds with FXN GAA850 act; AID 588351; activation, % at 6 µM; HEK293 lucGAA850 FXN promoter luciferase reporter, 24 h; 100% = activation by SAHA; 1,900 compounds, 86% hits;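 active means mean activation above a set limit taken from the primary screen, cut at about 8% in these data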
A number is an active result; - = inactive; ? = inconclusive; . = no result given. The list is not random: actives were taken first. Their share in the collection is about 4.6%.

SMILES	HSF1 inhib	AHR act	FXN GAA850 act	HSF1 activator	GAA30 FXN cntr	FXN GAA850 conf
COc1ccc(NC(=O)C2(C)CCN2Cc2ccc(OC)c3ccccc23)cc1OC (stereo unspecified)	.	.	7.7	.	22	13
Cc1cc(C)cc(COn2ccnc2)c1	-	-	-	-	.	.
COc1ccc(Cl)cc1-c1nc(-c2ccncc2)no1	-	-	-	-	.	.
COc1ccc(-n2ncc3c(NCc4cccs4)ncnc32)cc1	-	-	-	-	.	.
CC1(C)Cc2ccccc2C(=NC(Cc2ccccc2)C(=O)O)N1 (stereo unspecified)	-	-	-	-	.	.
Cc1ccc(-c2noc(C3CCCN(C(=O)c4ccccc4)C3)n2)o1 (stereo unspecified)	-	-	7.7	-	107	30
CC(C)C[C@@]12C(=O)N(c3ccc(Br)cc3)C(=O)N1[C@H](c1ccc(Br)cc1)[C@@H]1C(=O)N(C(C)(C)C)C(=O)[C@@H]12	-	-	17	-	-	18
CCN(CC)CCn1c2ccccc2c2nc3ccc([N+](=O)[O-])cc3cc21	-	-	11	121	24	28
CC1CN(c2cc(=O)n(-c3ccccc3)c(=O)[nH]2)CC(C)O1 (stereo unspecified)	-	-	8.1	-	-	-
CCCCCCOc1ccc(/C(C)=N/NC2=NCCN2)cc1[N+](=O)[O-]	-	-	7.8	?	28	17
COc1cccc(/C=N/NC(=O)c2ccc3nc[nH]c3c2)c1O	-	-	-	-	.	.
CC(C)(C)n1nnnc1C(c1cccs1)N(Cc1ccc(Cl)cc1)CC1CCCO1 (stereo unspecified)	-	-	7.8	-	-	17
CS/C(N)=N/N=C/c1cc(C)ccc1O	-	-	8.6	140	122	38
C=CCn1c(SC(C)C(=O)NCc2ccc3c(c2)OCO3)nc2scc(-c3ccccc3)c2c1=O (stereo unspecified)	-	-	7.8	-	-	10
COc1ccc(C2NC(=S)N3C(c4ccc(OC)cc4)NC(=S)N23)cc1 (stereo unspecified)	-	-	-	-	.	.
O=C1CCCCC/C1=N/Nc1ccc(OCc2ccccc2)cc1	-	-	-	-	.	.
Nc1ccc(Sc2nc3ccccc3[nH]2)cc1	-	-	-	-	.	.
CCn1c(/C=C/c2ccccc2Cl)nc2ccccc2c1=O	-	-	-	-	.	.
CCN(C[C@H]1N[C@@](CC)(C(=O)OC)[C@H]2C(=O)N(Cc3ccccc3)C(=O)[C@@H]12)C(=O)Nc1ccc(C(F)(F)F)cc1	.	-	8.4	.	27	14
CC(NC(=O)CCNC(=O)c1ccccc1Cl)c1ccc(-n2ccnc2)cc1 (stereo unspecified)	-	-	-	-	.	.
CC(C)C[C@@]12C(=O)N(c3cccc(Cl)c3)C(=O)N1[C@H](c1ccc(Br)cc1)[C@@H]1C(=O)N(C(C)(C)C)C(=O)[C@@H]12	.	-	15	.	33	18
Cc1nnc(SCC(=O)c2cc(C)n(-c3ccc4c(c3)OCO4)c2C)s1	-	-	11	-	66	26
O=C(NCCc1ccccc1)c1ccc2nc3cc(Cl)ccc3c(=O)n2c1	-	-	-	-	.	.
Cc1ccc(-c2cc(C(=O)N/N=C/c3ccccc3O)n[nH]2)o1	-	-	-	-	.	.
CC[C@@]1(C(=O)OC)N[C@H](CN(C)C(=O)Nc2ccc(Cl)cc2)[C@@H]2C(=O)N(Cc3ccccc3)C(=O)[C@@H]21	.	-	17	.	-	11
SMILES	HSF1 inhib	AHR act	FXN GAA850 act	HSF1 activator	GAA30 FXN cntr	FXN GAA850 conf
CCN(CC)c1ccc(S(=O)(=O)N2CCCCC2)cc1NC(=O)CN1C(=O)NC2(CCCC2)C1=O	-	-	9.0	-	-	10
Cc1nn(-c2ccccc2)nc1C(=O)NN	-	-	-	-	.	.
COc1ccc2cc(CCNS(=O)(=O)c3c(C)cc(C)cc3C)c(=O)[nH]c2c1	-	-	-	-	.	.
CCN(CC)C(=O)C1CCN(Cc2cccc(OCc3ccccc3)c2)CC1	-	-	-	-	.	.
Nc1nc(N)nc(-c2ccc(Oc3ccccc3)cc2)n1	-	-	11	-	27	14
O=C(Nc1cc(Br)ccc1O)c1cc(-c2ccccc2)on1	-	.	-	-	.	.
CCCC(C)C(=O)OCC(=O)NCc1ccc(OC)c(OC)c1 (stereo unspecified)	-	-	-	-	.	.
Cc1ccc(OCC(=O)N2CCN(S(=O)(=O)c3ccccc3)CC2)c([N+](=O)[O-])n1	-	-	-	-	.	.
COc1ccc(CC(=O)NNc2ncnc3c2cnn3-c2ccc(C)cc2)cc1	-	-	-	-	.	.
N#CCSc1ccc2nc(-c3ccccc3)cn2n1	-	-	7.7	-	119	31
Cn1c2ccccc2c2cc([N+](=O)[O-])ccc21	-	-	-	-	.	.
COc1ccc(C(C[N+](=O)[O-])c2c(C)[nH]n(-c3ccccc3)c2=O)cc1 (stereo unspecified)	-	-	-	-	.	.
CCN(C[C@H]1N[C@@](CC)(C(=O)OC)[C@H]2C(=O)N(Cc3ccccc3)C(=O)[C@@H]12)C(=O)Nc1ccc(OC)cc1	.	-	18	.	47	16
CC[C@@]12C(=O)N(c3cccc(C)c3)C(=O)N1[C@H](c1ccc(Br)cc1)[C@@H]1C(=O)N(C(C)(C)C)C(=O)[C@@H]12	-	-	16	-	23	11
Fc1ccc(-c2nn3c(C4COc5ccccc5O4)nnc3s2)cc1 (stereo unspecified)	-	-	-	-	.	.
COc1ccc(NC(=O)C2CCCN2S(=O)(=O)c2ccc3c(c2)CCC(=O)N3)cc1Cl (stereo unspecified)	.	-	9.1	.	-	12
COc1ccc(C(=O)CC(C#N)c2ccc3c(c2)OCO3)cc1OC (stereo unspecified)	.	.	-	.	.	.
CCN(CCN(C)C)C(=O)C1CCN(S(=O)(=O)c2c(C)noc2/C=C/c2ccccc2F)CC1	-	-	-	-	.	.
Cc1cc(-c2cc(C(=O)NCc3ccccc3)on2)nc(S(C)(=O)=O)n1	-	-	9.7	-	50	26
Cc1sc(N)nc1-c1ccc(Oc2ccccc2)cc1	-	-	8.8	-	63	25
CC[C@@]1(C(=O)OC)N[C@H](CN(C)C(=O)COc2ccccc2)[C@@H]2C(=O)N(Cc3ccccc3)C(=O)[C@@H]21	.	-	9.5	.	-	-
CC1(C)Cc2c(c(N3CCOCC3)nc3sc(C#N)c(N)c23)CS1	-	-	8.3	-	-	16
Cc1c(C=NCCOCc2ccccc2)cnn1C	-	-	10	-	-	9.0
